Measurements from the supplement of paper PMC3334620.
Whole data set: some 33,000 sequences, median “E-score (-0.5 to 0.5)” near -0.032, cut for the highest 2% near 0.36. The full list was thinned out, with the highest values kept by preference.

What follows are sequences tested against T1, Sko1 (UniProt Q02100) (assay: PBM E-score (8-mer binding enrichment) (E-score (-0.5 to 0.5)); higher = stronger / more preferred TF binding). Conditions: protein concentration: 200 nM; construct: GST-full length.
T1 sequence: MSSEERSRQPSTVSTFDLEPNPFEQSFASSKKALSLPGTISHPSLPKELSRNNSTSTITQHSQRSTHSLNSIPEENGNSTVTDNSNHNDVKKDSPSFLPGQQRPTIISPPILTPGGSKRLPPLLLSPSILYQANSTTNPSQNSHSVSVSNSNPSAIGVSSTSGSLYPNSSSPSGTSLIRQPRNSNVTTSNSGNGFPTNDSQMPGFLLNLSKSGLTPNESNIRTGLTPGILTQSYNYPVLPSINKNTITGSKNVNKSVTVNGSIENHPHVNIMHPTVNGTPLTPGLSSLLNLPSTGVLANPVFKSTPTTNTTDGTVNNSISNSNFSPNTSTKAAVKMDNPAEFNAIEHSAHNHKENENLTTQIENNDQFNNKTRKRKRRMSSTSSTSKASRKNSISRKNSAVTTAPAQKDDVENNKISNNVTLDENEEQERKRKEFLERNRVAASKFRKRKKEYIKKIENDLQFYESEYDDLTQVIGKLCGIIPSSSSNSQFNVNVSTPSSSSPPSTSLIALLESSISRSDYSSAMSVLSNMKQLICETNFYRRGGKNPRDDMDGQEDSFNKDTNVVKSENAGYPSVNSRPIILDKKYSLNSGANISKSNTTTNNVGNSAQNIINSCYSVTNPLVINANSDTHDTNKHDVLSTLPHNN
Method in brief: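 E-scores (a modified Wilcoxon-Mann-Whitney statistic) were assigned by the Universal PBM Analysis Suite to every ungapped eight-base word pooled with its reverse complement. The input came from universal all-10-mer Agilent arrays made double-stranded by primer extension and probed with GST-tagged yeast transcription factors at about 100-200 nM. Fluorescent anti-GST detected bound protein, and masliner normalised the scans.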

Sequence	PBM E-score
GCCGTAAA	0.107
ATTGACTA	-0.0436
CCGACGTC	0.309
GACGTAGA	0.42
AACGTCTG	0.239
GATCCTCC	-0.264
ACGTGTTG	0.426
ACGTGTGG	0.395
ACGTCGGC	0.348
AACGTCGG	0.182
ATGTCACG	0.325
TATCGTGA	0.168
CAAGTACC	-0.0542
ACGTCACT	0.489
ACGCCATG	0.368
ACCGCTTA	-0.00218
AATACCGG	0.00982
CTACTCAC	0.168
CCTCGTCA	0.381
TCCTAACA	0.0335
ACGTAAGT	0.465
AGCCCTAT	-0.331

Sequence	PBM E-score
AATACGGC	0.0384
AACGCATA	0.219
GGCTGGCA	-0.303
AAGTTTTA	0.142
ATGACGGG	0.338
GTAACGCA	0.217
ACGTCCAA	0.288
AGGTTTAT	0.0336
ATAGCGGA	-0.0894
AGATTACT	0.201
CCCGCTAC	-0.15
TCACGTGA	0.336
CTGCGTAC	0.149
CCACTCAG	-0.212
ATGAAATG	-0.059
CCTTTTAC	-0.0204
CAAACGTG	0.272
AGCTTTGC	-0.179
GCCGCTCC	-0.396
GAAACGTC	0.385
CTATCATC	0.0137
CAGGTATG	-0.00478

Sequence	PBM E-score
AGGCTGCC	-0.341
GAAGTTGC	-0.0684
ACGTAATG	0.492
ACACCTAC	-0.0103
AACTACGT	0.455
ATTCTTGC	0.0625
CGTATTAA	0.362
CCGTAGTA	-0.0427
AGTGAGGC	0.0161
ATCGTAAG	0.234
CCCTGAGC	-0.145
CGCAGATA	-0.00801
CGTAAAAG	0.288
CGTGACAA	0.188
ACGTTCGA	0.248
GCGTGGTA	-0.0393
CAGACCGC	-0.156
GAAAGTGC	-0.11
CGTTTACA	0.138
ATACGGAT	0.111
GTAACGAA	0.216
ATGGAGGG	-0.334

Sequence	PBM E-score
ACTTAGCG	0.0634
CGTAACAG	0.374
AGTGACAT	0.361
GGCCATCA	-0.165
ACCGTCAA	0.00527
CTCACGTC	0.278
AATCAAAC	0.229
GCGCCACC	-0.291
CGTAAGCC	0.203
ACGTCTTC	0.389
ATTATGTG	0.266
CTAGCTAC	-0.105
ACGTCTCG	0.24
ACGTCACA	0.481
ACTACTGC	-0.0692
CGTATTTC	0.367
CCACGCCC	-0.165
GAAACACC	0.02
ATGTGACA	0.169
AAGAGAAC	0.0447
AAACACGC	0.316
AGACGTTG	0.111

Sequence	PBM E-score
GATACGCA	0.351
ACCGTCCG	-0.304
ATCCGTAC	0.151
CTGGCAAC	-0.23
GTGACGAA	0.446
ATAATTAA	0.285
CACGCGTA	0.311
TACGTTAA	0.413
ATGACGCA	0.492
AACGGAGT	-0.09
CACGCCGG	-0.211
AGTATACA	0.0979
CCGTTTTC	0.0601
GCGCAATA	0.0795
CGACGTAG	0.368
GTCATCAA	0.33
ACGACGAA	0.25
AAGCACGT	0.389
ATGACATA	0.437
ATGACGAC	0.466
GGGTTGCA	-0.00077
